Data on 8 compounds can be found in PubChem BioAssay (Tox21).

A number with no mark means an inactive call. Results filed as inconclusive are left out. The source made the active and inactive calls. Unless noted, calls come from the whole dose curve; as a rule, active = well fitted curve in the direction sought with a large enough effect in the repeat runs; inconclusive = weak or mixed curves; inactive = no such curve, though single readings can be large; an effect the other way counts as inactive or inconclusive.

Test [1] has as its target Estrogen receptor beta (Homo sapiens) (UniProt Q92731). The experiment in a line: qHTS assay to identify small molecule antagonists of the estrogen receptor beta (ER-beta) signaling pathway (AID 1259378; active = well fitted inhibition curve with a large enough effect in the signal ratio in the repeat runs, not every such curve was filed as active; the % refers to the signal ratio; note: potency is the fitted concentration of half-maximal effect). The procedure, abridged:
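ER-beta-UAS-bla HEK293T (GripTite) cells in 2% charcoal-stripped FBS medium were preincubated 6 hr at 37C, dosed with compound, then stimulated with 1 nM E2 (final) for 16 hr; beta-lactamase reporter read by B/G FRET fluorescence after 2 hr substrate loading.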

A short description of test [2]: qHTS assay to identify small molecule agonists of the androgen receptor (AR) signaling pathway in the presence of an antagonist - cell viability counter screen (AID 1259379). Note: nearly all actives have a fitted effect of over 25% in size. Note: potency is the fitted concentration of half-maximal effect. In short, it runs like this: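 Cells: MDA-kb2 (MMTV-luc, AR and GR elements), 3,000/well, 5 hr settle. Added: nilutamide 3.0uM final, then compounds (15 conc.). Incubation: 16 hr, 37C, no CO2. Read-out: CellTiter-Fluor, 1 hr, fluorescence.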

Test [3] is described as follows: qHTS assay to identify small molecule agonists of the estrogen receptor beta (ER-beta) signaling pathway - cell viability counter screen (AID 1259380). Note: nearly all actives have a fitted effect of over 30% in size. Note: potency is the fitted concentration of half-maximal effect. The procedure, abridged:
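HEK293T ER-beta-UAS-bla; 2% CS-FBS; 6 hr pre-plate, 16 hr cpd at 37C/5% CO2; LiveBLAzer read first, then CellTiter-Glo 30 min RT, luminescence.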

Test [4] concerns the target Androgen receptor (Homo sapiens) (UniProt P10275). The experiment in a line: qHTS assay to identify small molecule agonists of the androgen receptor (AR) signaling pathway in the presence of an antagonist (AID 1259381; calls by dose curve; note: nearly all actives have a fitted effect of over 15% in size). In short, it runs like this: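 MDA-kb2 cells, 3,000/well, rested 5hr at 37C/0% CO2 → nilutamide 3.0uM final or buffer → compounds, 15 conc. → 16hr at 37C → ONE-Glo, 30min RT → luminescence.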

Test [5] is described as follows: qHTS assay to identify small molecule antagonists of the estrogen receptor beta (ER-beta) signaling pathway - cell viability counter screen (AID 1259382). Note: nearly all actives have a fitted effect of over 55% in size. Note: potency is the fitted concentration of half-maximal effect. The procedure, abridged:
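Cells: ER-beta-UAS-bla HEK293T, 2,000/well, 2% CS-FBS, 6 hr settle. Cpd + E2 (1nM final), 16 hr, 37C/5% CO2. Bla FRET substrate 2 hr RT, then CellTiter-Glo 30 min RT, luminescence.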

Test [6] addresses Estrogen receptor (Homo sapiens) (UniProt P03372). The experiment in a line: qHTS assay to identify small molecule agonists of the estrogen receptor alpha (ER-alpha) signaling pathway in the presence of an antagonist (AID 1259383; calls by dose curve; note: top concentration of the series differs between compounds; nearly all actives have a fitted effect of over 15% in size). The procedure, abridged: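 VM7Luc4E2, endog. ER-alpha + 4×ERE-luc; charcoal-stripped FBS, phenol red-free, 5 d; 24hr plating; +10.0nM ICI-182,780 (final); cpds 15 conc, 22hr, 37C/5% CO2; ONE-Glo luminescence.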

The nature of test [7]: qHTS assay to identify small molecule agonists or antagonists of the thyroid stimulating hormone receptor (TSHR) signaling pathway - wild type cell line counter screen (AID 1259384; calls by dose curve). The procedure, abridged:
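Wild-type HEK293 cells were plated 18 h at 37 C/5% CO2, pin-dosed with compound plus Ro20-1724 medium, held 30 min at room temperature, then given cAMP-d2 and anti-cAMP-cryptate; fluorescence was read after 1 h. Fifteen concentrations, triplicate.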

For test [8], the target named is Thyrotropin receptor (Homo sapiens) (UniProt P16473). The experiment in a line: qHTS assay to identify small molecule antagonists of the thyroid stimulating hormone receptor (TSHR) signaling pathway (AID 1259385; calls by dose curve; note: nearly all actives have a fitted effect of over 20% in size; note: potency is the fitted concentration of half-maximal effect). In short, it runs like this:
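TSHR-HEK293 cells were plated and held 18 h at 37C/5% CO2, then given compound plus Ro20-1724 and stimulated with TSH at 1.5 ng/mL final. After 30 min at room temperature, cAMP was detected with cAMP-d2/anti-cAMP-cryptate (1 h) by fluorescence.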

Test [9] in a line: qHTS assay to identify small molecule agonists of the progesterone receptor (PR) signaling pathway - cell viability counter screen (AID 1346799; calls by dose curve; note: nearly all actives have a fitted effect of over 45% in size; note: potency is the fitted concentration of half-maximal effect). The procedure, abridged: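 Viability was scored by ATP luminescence (CellTiter-Glo, 30 min, room temperature) in the same wells used for the reporter readout, after 16 hr compound exposure of PR-UAS-bla HEK293T cells.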
Test [10] in a line: qHTS assay to identify small molecule agonists of the TGF-beta/Smad signaling pathway - cell viability counter screen (AID 1346829). Note: top concentration of the series differs between compounds; nearly all actives have a fitted effect of over 45% in size. The procedure, abridged: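 SBE-bla HEK 293T cells plated overnight, compound exposure 5 hr at 37 C. Viability read in the same wells by CellTiter-Glo luminescence after 30 min at room temperature, following the beta-lactamase read.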
A short description of test [11]: qHTS assay to identify small molecule agonists of the TGF-beta/Smad signaling pathway (AID 1346859; active = well fitted activation curve with a large enough effect in the signal ratio in the repeat runs, not every such curve was filed as active; the % refers to the signal ratio; note: series mostly up to about 77 µM). In short, it runs like this: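 Dual-wavelength fluorescence (460/530 nm emission) quantified beta-lactamase expression under the Smad binding element in HEK 293T cells following 5 hr compound treatment at 37 C.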
For test [12], the target named is Thyrotropin-releasing hormone receptor (Homo sapiens) (UniProt P34981). The experiment in a line: qHTS assay to identify small molecule agonists of the thyrotropin-releasing hormone receptor (TRHR) signaling pathway (AID 1346891; calls by dose curve;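 note: HEK293 cells expressing TRHR with calcium dye readout; series mostly up to about 58 µM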). The procedure, abridged:
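Kinetic fluorescence (3 min, 1 s intervals) reported intracellular calcium after compound transfer onto TRHR-Hek293 cells pre-loaded with dye for 2 h at 37 °C.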

The nature of test [13]: Human pregnane X receptor (PXR) small molecule agonists, qHTS cell viability counter screen (AID 1346977). Note: nearly all actives have a fitted effect of over 50% in size. Note: potency is the fitted concentration of half-maximal effect. The procedure, abridged:
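HepG2 cells stably carrying the PXR-Luc reporter are cultured with 5% charcoal-stripped FBS and treated with compounds for 24hr. CellTiter-Fluor is added at 23hr and fluorescence is read after 1hr.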

Test [14] concerns the target Progesterone receptor (Homo sapiens) (UniProt P06401). The experiment in a line: qHTS assay to identify small molecule antagonists of the progesterone receptor (PR) signaling pathway (AID 1346795; active = well fitted inhibition curve with a large enough effect in the signal ratio in the repeat runs, not every such curve was filed as active; the % refers to the signal ratio; note: potency is the fitted concentration of half-maximal effect). In short, it runs like this:
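After 6 hr plating at 37C in 2% stripped-serum medium, PR-UAS-bla HEK293T cells got compounds, then 1 nM R5020. Sixteen hours later, LiveBLAzer substrate was applied for 2 hr at room temperature and fluorescence was recorded.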

Test [15] is described as follows: qHTS assay to identify small molecule antagonists of the TGF-beta/Smad signaling pathway - cell viability counter screen (AID 1346824). Note: nearly all actives have a fitted effect of over 50% in size. The procedure, abridged:
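SBE-bla HEK 293T cells were plated overnight at 37 C, then given compounds in DMSO plus TGF-beta1 (added as 0.25 ng/mL solution) for 5 hr. After the bla read, CellTiter-Glo was added to the same wells and luminescence read after 30 min at room temperature.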

Test [16] has as its target Thyrotropin-releasing hormone receptor (Homo sapiens) (UniProt P34981). Kind of test: qHTS assay to identify small molecule antagonists of the thyrotropin-releasing hormone receptor (TRHR) signaling pathway (AID 1346877; active = well fitted inhibition curve with a large enough effect in the repeat runs, not every such curve was filed as active; note: series mostly up to about 51 µM). The procedure, abridged: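 Intracellular calcium fluorescence, read kinetically every second over 3 min, reports TRH-evoked signalling in HEK293 cells carrying TRHR. Test compounds were added 5 min ahead of a 1 nM TRH challenge.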

Test [17] in a line: qHTS assay to identify small molecule agonists of the estrogen receptor alpha (ER-alpha) signaling pathway in the presence of an antagonist - cell viability counter screen (AID 1259386).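 Note: series mostly up to about 92 µM; cells exposed to compounds for 22 h at 37 °C before the viability read; nearly all actives have a fitted effect of over 30% in size.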 In short, it runs like this: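 VM7Luc4E2, stripped-serum pre-culture 5 d; 24hr plating; +ICI-182,780 10.0nM final; cpds 15 conc, 22hr, 37C/5% CO2; CellTiter-Fluor added at 21hr, fluorescence 1hr later.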

The nature of test [18]: qHTS assay to identify small molecule antagonists of the progesterone receptor (PR) signaling pathway - cell viability counter screen (AID 1346798). Note: series mostly up to about 92 µM; nearly all actives have a fitted effect of over 50% in size. The procedure, abridged: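 Viability was determined by ATP-based luminescence (CellTiter-Glo) in PR-UAS-bla HEK293T cells cultured in 2% charcoal-stripped serum and incubated 16 hr with compounds under R5020 stimulation.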
Test [19] concerns the target Progesterone receptor (Homo sapiens) (UniProt P06401). Kind of test: qHTS assay to identify small molecule agonists of the progesterone receptor (PR) signaling pathway (AID 1346784; calls by dose curve; note: nearly all actives have a fitted effect of over 30% in size). In short, it runs like this: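 The screen uses PR-UAS-bla HEK 293T cells in charcoal-stripped serum (2%). Compounds are applied for 16 hr at 37C after a 6 hr pre-incubation, and reporter activity is detected with a FRET beta-lactamase substrate after 2 hr at room temperature.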

Chain of Androgen receptor (Homo sapiens) (P10275 whole entry, looked up): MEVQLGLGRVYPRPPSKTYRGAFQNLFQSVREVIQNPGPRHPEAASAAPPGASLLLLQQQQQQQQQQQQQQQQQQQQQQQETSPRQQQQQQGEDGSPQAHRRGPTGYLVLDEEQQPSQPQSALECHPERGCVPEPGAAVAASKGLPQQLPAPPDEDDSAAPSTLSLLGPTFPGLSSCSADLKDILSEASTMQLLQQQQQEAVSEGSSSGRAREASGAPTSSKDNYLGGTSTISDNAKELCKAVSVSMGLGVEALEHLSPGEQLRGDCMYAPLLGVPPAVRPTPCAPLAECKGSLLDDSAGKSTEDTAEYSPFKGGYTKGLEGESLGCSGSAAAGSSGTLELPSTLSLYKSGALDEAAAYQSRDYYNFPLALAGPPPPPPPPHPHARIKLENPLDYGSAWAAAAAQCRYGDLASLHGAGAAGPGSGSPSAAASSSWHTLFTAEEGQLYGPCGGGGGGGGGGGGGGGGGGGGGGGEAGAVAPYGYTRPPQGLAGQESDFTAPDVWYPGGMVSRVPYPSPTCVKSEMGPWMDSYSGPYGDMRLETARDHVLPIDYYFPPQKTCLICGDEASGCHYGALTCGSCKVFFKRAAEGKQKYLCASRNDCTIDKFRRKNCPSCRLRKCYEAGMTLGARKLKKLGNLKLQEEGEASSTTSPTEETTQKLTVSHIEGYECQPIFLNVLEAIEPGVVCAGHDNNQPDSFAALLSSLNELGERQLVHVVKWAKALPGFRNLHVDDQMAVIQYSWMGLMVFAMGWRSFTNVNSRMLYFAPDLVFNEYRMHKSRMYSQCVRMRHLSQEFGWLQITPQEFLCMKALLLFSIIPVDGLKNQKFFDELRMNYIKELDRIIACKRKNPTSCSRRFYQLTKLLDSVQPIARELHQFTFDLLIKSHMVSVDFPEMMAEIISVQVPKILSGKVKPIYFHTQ
Chain of Estrogen receptor (Homo sapiens) (P03372 whole entry, looked up): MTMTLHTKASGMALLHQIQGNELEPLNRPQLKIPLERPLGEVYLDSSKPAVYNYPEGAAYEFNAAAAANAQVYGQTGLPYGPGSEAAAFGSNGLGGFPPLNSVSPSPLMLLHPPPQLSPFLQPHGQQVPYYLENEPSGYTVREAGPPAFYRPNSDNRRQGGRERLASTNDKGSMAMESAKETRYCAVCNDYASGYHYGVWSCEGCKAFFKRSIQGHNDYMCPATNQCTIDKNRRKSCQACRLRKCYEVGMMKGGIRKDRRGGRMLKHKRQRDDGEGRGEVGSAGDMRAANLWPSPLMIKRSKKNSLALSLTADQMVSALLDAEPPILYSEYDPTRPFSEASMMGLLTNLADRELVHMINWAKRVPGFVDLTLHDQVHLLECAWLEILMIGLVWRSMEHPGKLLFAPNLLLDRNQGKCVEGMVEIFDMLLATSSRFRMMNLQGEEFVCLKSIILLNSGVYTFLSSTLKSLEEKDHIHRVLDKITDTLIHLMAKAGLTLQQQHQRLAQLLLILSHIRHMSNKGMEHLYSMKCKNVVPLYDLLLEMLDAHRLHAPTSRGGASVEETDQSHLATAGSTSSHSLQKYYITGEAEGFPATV
Chain of Progesterone receptor (Homo sapiens) (P06401 whole entry, looked up): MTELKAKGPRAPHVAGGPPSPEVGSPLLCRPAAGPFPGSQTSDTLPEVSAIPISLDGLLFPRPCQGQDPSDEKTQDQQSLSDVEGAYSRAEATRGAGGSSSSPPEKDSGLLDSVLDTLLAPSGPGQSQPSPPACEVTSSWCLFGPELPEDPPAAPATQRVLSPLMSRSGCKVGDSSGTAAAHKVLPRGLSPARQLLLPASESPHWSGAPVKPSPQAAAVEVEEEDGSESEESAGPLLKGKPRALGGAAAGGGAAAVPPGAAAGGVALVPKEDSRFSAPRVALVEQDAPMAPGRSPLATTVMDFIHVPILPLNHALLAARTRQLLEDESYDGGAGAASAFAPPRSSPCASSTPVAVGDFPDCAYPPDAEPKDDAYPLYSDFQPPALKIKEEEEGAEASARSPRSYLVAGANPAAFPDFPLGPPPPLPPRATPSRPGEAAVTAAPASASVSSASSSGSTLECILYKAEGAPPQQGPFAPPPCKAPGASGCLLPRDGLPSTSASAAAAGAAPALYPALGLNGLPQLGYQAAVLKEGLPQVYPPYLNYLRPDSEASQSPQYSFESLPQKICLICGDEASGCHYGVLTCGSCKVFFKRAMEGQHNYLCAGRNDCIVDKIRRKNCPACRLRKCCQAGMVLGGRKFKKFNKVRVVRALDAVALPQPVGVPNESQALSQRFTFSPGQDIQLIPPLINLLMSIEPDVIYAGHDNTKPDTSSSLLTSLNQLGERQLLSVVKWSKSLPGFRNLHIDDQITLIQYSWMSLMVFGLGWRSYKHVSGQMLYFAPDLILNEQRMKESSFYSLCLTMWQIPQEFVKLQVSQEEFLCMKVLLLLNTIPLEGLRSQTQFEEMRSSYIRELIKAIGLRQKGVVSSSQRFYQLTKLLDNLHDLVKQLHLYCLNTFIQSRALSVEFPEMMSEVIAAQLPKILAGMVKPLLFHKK
Chain of Thyrotropin receptor (Homo sapiens) (P16473 whole entry, looked up): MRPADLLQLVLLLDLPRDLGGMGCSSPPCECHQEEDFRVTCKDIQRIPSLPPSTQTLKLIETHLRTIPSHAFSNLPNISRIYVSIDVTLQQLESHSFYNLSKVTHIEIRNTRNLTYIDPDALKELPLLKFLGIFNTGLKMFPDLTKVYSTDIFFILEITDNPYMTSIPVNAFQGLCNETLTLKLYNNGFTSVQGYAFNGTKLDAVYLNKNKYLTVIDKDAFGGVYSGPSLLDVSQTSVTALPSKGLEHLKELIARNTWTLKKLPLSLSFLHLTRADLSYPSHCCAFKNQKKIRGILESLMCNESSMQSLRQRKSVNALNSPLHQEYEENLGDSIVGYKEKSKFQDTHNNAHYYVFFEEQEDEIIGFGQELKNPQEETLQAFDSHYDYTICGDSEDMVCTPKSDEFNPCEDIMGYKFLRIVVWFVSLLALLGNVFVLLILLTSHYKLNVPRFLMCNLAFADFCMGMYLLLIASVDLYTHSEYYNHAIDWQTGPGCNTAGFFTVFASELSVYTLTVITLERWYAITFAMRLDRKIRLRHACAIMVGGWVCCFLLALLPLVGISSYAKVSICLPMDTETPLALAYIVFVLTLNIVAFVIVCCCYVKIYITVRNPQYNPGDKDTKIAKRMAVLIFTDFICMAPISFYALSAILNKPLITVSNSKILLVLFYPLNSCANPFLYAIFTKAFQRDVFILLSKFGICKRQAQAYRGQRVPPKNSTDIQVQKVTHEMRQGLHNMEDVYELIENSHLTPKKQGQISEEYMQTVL
Chain of Estrogen receptor beta (Homo sapiens) (Q92731 whole entry, looked up): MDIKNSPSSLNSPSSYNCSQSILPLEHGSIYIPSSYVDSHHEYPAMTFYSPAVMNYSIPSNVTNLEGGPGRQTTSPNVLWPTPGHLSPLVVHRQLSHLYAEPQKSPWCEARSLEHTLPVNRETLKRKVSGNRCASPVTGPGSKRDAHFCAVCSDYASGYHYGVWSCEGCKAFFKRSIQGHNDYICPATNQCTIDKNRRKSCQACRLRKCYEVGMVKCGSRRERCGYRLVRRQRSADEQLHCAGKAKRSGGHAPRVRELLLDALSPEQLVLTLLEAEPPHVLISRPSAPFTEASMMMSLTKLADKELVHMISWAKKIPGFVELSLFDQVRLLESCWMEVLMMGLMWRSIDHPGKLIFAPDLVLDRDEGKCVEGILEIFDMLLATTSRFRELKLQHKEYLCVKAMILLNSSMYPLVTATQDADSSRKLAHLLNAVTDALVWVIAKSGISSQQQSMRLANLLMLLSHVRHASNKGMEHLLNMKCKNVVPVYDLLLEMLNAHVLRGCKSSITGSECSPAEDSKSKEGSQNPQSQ
Chain of Thyrotropin-releasing hormone receptor (Homo sapiens) (P34981 whole entry, looked up): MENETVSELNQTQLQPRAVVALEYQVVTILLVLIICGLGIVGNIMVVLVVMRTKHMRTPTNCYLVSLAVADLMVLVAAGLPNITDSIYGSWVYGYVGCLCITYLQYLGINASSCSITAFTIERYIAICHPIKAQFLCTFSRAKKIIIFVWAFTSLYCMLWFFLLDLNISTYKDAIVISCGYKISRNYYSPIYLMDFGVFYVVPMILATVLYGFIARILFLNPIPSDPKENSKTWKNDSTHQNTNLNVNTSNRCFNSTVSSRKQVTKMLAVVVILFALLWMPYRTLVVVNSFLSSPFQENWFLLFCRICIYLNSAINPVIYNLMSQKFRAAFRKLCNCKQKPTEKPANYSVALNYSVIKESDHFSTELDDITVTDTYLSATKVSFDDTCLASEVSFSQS

As to `COc1ccccc1OCCNCC(O)COc1cccc2[nH]c3ccccc3c12` (centres undefined), the Potency is 7.5 µM (active) in [1]; 29.8 µM (active) in test [2]; 9.44 µM (active) in test [3]; 11.9 µM (active) in test [5]; 33.5 µM (active) in [8]; 15 µM (active) in test [9]. Besides, in [13], the Potency is 23.7 µM (active). The Potency result in test [4], in [6], in [10], in [11] and in [12] was “inactive” throughout. In [7], the outcome was inactive.

Consider `CC(C)(C)c1cc(/C=C2\SC(=N)NC2=O)cc(C(C)(C)C)c1O`, for which the Potency is 21.7 µM (active) in test [1], 61.1 µM (active) in test [14] and 48.6 µM (active) in test [13]. Further, the Potency result in test [2], in test [5], in test [8], in [15], in test [10] and in test [11] was “inactive” throughout. In addition, the Potency entry in test [16] and in [12] was “inactive” each time. Besides, the call in test [7] was inactive.

In the case of `COC(=O)CC(C)CCC=C(C)C` (centres undefined), the Potency entry in [1], in test [2], in test [3], in test [5], in test [6] and in [17] was “inactive” each time. Further, the Potency entry in [18], in test [9], in [15], in test [10], in test [11] and in [16] was “inactive” each time. Further, the Potency result in test [12] and in test [13] was “inactive” in each case.

With `C=C(C)CCCC`, the Potency result in test [1], in [2], in [3], in test [4], in test [5] and in test [8] was “inactive” in each case. For the same compound, the Potency entry in test [14], in test [18], in test [9], in test [15], in [10] and in [11] was “inactive” in each case. For the same compound, the Potency result in test [16], in [12] and in test [13] was “inactive” in each case. For the same compound, the result in [7] and in test [19] was inactive.

On to `CC(C)C(=O)OCc1ccccc1`, for which the Potency entry in [1], in [2], in [3], in [5], in test [6] and in [8] was “inactive” in each case. Besides, the Potency entry in test [17], in [14], in [18], in test [9], in [15] and in [10] was “inactive” each time. Also, the Potency entry in [11] and in test [13] was “inactive” throughout. Besides, the compound was classed as inactive in [7].

With `CC(=O)C=O`, the Potency result in [1], in test [2], in test [3], in [4], in test [5] and in [6] was “inactive” throughout. For the same compound, the Potency result in test [17], in test [14], in test [18], in [9], in test [15] and in [10] was “inactive” throughout. The Potency result in test [11] and in test [13] was “inactive” each time. In addition, the compound was called inactive in test [19].

Regarding `CCc1c(Br)c(Br)c(Br)c(Br)c1Br`, the Potency result in test [1], in [2], in test [3], in [4], in test [5] and in [6] was “inactive” throughout. The Potency entry in test [17], in test [14], in test [18], in test [9], in [15] and in test [10] was “inactive” each time. The Potency result in [11], in test [16], in test [12] and in [13] was “inactive” throughout.

In the case of `CCCCNc1c(C(=O)OCC)c(C)nc2c1cnn2CC`, the Potency result in [1], in test [2], in test [5], in test [6], in [8] and in test [17] was “inactive” each time. Besides, the Potency entry in test [18], in [15], in test [10], in test [11] and in [13] was “inactive” each time. For the same compound, the compound was classed as inactive in test [7].
